Assays:
Test in all cases: log2 ratio of Biotin-Ahx-Ub-VS probe labelling (fragment/DMSO); higher = less target engagement (more negative = stronger competition), active = hit call of the paper (q ≤ 0.05, log2 ratio ≤ -1)
Conditions in all cases: compound concentration: 200 uM; treatment time: 3 h
[1] = biological target: USP34 (UniProt Q70CQ2)
Procedure, shortened: (§1)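 HEK293T lysate, 495 µg per sample in Tris/CHAPS/IGEPAL buffer with protease inhibitors, was treated in triplicate with fragment at 200 µM or vehicle for 3 h and then with Biotin-Ahx-Ub-VS at 0.5 µM final for 1 h. Labelled DUBs were NeutrAvidin-enriched, digested with LysC and trypsin, and run by diaPASEF LC-MS/MS. Spectronaut label-free quantities were global-median-normalised, and values are average log2 fragment/vehicle ratios by unpaired t-test on proteins with ≥2 unique peptides.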

[2] = biological target: T1, USP36 (UniProt Q9P275)
T1 sequence (whole entry): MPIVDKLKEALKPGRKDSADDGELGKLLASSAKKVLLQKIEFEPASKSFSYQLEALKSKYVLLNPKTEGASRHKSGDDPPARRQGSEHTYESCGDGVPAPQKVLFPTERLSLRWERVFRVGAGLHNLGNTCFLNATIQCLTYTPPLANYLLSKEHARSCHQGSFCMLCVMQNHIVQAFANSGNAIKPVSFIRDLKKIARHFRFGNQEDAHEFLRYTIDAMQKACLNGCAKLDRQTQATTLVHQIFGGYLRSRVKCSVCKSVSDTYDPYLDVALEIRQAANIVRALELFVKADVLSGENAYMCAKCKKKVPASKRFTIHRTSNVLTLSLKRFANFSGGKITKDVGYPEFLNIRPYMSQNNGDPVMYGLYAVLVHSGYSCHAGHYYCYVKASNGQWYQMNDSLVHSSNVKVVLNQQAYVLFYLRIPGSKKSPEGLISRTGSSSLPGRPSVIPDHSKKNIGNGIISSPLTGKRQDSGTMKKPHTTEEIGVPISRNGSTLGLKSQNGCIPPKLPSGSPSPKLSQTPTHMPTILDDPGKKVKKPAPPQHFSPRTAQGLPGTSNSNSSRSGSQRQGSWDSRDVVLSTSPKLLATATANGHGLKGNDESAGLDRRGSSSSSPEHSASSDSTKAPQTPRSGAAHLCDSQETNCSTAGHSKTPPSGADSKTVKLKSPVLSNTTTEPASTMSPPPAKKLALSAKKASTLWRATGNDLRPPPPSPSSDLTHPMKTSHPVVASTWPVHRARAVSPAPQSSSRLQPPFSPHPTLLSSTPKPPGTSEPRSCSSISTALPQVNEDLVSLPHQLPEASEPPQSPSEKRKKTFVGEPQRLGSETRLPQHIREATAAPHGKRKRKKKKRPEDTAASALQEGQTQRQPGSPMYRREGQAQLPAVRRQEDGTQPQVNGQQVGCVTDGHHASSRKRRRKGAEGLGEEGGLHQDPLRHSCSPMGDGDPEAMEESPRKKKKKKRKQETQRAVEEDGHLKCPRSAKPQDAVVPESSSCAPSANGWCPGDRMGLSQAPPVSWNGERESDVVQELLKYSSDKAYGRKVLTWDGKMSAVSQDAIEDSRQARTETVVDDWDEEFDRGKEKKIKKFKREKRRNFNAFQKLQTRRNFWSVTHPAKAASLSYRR
Procedure, shortened: as §1

[3] = biological target: T2, USP38 (UniProt Q8NB14)
T2 sequence (whole entry): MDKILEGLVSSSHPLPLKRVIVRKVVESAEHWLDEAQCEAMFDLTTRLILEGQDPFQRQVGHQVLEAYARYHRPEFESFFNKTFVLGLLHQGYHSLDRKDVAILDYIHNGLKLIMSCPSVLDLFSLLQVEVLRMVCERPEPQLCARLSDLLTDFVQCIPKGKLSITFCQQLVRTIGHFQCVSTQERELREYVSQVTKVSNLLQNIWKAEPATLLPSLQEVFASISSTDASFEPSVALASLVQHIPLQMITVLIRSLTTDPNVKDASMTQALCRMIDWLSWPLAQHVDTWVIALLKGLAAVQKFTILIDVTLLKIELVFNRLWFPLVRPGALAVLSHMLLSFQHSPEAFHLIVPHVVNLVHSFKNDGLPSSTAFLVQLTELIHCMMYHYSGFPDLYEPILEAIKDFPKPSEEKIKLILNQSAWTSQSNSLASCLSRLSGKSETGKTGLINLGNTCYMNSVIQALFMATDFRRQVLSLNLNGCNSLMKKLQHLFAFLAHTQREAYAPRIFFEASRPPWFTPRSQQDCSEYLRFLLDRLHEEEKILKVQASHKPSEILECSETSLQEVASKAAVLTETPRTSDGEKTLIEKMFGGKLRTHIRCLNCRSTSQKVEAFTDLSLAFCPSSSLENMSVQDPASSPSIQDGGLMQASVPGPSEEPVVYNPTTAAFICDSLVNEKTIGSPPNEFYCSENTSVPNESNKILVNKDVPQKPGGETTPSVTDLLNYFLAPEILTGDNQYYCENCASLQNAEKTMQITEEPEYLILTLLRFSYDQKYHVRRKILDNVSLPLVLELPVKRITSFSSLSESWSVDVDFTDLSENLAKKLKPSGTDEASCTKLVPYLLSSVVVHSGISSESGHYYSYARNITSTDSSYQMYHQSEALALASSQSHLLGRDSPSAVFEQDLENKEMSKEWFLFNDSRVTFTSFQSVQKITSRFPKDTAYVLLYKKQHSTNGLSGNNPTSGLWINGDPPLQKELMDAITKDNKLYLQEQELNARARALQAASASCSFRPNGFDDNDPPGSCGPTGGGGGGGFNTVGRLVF
Procedure, shortened: as §1

[4] = biological target: T3, USP39 (UniProt Q53GS9)
T3 sequence (whole entry): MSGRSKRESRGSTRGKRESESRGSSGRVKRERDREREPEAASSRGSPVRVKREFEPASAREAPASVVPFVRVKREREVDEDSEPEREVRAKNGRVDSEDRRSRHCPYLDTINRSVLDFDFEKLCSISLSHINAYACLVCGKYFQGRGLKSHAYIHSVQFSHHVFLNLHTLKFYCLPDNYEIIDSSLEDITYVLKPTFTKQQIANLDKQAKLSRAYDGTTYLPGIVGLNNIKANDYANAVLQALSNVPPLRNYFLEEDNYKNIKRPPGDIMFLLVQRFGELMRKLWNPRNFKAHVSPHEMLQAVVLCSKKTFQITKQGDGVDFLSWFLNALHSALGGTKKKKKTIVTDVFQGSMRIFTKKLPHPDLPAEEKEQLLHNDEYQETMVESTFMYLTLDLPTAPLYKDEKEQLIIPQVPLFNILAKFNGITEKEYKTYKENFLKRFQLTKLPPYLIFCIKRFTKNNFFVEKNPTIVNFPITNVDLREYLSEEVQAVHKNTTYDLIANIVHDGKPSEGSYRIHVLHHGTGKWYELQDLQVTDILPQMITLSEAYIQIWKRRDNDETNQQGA
Procedure, shortened: as §1

[5] = biological target: T4, USP4 (UniProt Q13107)
T4 sequence (whole entry): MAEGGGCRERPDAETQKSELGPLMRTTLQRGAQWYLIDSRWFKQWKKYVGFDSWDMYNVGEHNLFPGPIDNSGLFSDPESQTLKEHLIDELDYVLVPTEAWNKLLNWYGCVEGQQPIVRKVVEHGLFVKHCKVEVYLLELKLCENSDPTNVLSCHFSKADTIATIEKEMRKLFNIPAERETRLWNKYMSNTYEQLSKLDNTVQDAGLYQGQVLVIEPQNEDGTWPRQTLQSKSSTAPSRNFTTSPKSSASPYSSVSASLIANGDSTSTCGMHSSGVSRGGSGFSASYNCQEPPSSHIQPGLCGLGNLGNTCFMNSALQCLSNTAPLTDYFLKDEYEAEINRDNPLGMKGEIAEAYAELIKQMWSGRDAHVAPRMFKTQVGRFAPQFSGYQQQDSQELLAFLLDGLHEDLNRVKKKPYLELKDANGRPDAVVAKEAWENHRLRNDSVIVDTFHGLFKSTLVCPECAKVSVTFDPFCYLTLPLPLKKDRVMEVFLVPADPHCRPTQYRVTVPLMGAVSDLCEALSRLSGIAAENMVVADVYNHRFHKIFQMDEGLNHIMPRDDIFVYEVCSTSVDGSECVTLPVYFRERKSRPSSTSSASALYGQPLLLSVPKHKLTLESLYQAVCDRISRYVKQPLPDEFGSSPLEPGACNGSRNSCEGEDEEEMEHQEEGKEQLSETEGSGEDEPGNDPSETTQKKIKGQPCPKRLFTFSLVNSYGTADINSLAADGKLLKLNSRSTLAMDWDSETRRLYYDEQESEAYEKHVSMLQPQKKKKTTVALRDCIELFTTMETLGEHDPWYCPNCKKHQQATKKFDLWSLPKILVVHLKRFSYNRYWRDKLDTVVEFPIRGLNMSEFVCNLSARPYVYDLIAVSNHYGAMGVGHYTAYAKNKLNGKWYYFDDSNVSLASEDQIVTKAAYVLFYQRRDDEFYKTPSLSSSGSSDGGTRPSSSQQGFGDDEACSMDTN
Procedure, shortened: as §1

Measured: log2 ratio of Biotin-Ahx-Ub-VS probe labelling

Chain of USP34 (Q70CQ2 whole entry, the tested form may be a part): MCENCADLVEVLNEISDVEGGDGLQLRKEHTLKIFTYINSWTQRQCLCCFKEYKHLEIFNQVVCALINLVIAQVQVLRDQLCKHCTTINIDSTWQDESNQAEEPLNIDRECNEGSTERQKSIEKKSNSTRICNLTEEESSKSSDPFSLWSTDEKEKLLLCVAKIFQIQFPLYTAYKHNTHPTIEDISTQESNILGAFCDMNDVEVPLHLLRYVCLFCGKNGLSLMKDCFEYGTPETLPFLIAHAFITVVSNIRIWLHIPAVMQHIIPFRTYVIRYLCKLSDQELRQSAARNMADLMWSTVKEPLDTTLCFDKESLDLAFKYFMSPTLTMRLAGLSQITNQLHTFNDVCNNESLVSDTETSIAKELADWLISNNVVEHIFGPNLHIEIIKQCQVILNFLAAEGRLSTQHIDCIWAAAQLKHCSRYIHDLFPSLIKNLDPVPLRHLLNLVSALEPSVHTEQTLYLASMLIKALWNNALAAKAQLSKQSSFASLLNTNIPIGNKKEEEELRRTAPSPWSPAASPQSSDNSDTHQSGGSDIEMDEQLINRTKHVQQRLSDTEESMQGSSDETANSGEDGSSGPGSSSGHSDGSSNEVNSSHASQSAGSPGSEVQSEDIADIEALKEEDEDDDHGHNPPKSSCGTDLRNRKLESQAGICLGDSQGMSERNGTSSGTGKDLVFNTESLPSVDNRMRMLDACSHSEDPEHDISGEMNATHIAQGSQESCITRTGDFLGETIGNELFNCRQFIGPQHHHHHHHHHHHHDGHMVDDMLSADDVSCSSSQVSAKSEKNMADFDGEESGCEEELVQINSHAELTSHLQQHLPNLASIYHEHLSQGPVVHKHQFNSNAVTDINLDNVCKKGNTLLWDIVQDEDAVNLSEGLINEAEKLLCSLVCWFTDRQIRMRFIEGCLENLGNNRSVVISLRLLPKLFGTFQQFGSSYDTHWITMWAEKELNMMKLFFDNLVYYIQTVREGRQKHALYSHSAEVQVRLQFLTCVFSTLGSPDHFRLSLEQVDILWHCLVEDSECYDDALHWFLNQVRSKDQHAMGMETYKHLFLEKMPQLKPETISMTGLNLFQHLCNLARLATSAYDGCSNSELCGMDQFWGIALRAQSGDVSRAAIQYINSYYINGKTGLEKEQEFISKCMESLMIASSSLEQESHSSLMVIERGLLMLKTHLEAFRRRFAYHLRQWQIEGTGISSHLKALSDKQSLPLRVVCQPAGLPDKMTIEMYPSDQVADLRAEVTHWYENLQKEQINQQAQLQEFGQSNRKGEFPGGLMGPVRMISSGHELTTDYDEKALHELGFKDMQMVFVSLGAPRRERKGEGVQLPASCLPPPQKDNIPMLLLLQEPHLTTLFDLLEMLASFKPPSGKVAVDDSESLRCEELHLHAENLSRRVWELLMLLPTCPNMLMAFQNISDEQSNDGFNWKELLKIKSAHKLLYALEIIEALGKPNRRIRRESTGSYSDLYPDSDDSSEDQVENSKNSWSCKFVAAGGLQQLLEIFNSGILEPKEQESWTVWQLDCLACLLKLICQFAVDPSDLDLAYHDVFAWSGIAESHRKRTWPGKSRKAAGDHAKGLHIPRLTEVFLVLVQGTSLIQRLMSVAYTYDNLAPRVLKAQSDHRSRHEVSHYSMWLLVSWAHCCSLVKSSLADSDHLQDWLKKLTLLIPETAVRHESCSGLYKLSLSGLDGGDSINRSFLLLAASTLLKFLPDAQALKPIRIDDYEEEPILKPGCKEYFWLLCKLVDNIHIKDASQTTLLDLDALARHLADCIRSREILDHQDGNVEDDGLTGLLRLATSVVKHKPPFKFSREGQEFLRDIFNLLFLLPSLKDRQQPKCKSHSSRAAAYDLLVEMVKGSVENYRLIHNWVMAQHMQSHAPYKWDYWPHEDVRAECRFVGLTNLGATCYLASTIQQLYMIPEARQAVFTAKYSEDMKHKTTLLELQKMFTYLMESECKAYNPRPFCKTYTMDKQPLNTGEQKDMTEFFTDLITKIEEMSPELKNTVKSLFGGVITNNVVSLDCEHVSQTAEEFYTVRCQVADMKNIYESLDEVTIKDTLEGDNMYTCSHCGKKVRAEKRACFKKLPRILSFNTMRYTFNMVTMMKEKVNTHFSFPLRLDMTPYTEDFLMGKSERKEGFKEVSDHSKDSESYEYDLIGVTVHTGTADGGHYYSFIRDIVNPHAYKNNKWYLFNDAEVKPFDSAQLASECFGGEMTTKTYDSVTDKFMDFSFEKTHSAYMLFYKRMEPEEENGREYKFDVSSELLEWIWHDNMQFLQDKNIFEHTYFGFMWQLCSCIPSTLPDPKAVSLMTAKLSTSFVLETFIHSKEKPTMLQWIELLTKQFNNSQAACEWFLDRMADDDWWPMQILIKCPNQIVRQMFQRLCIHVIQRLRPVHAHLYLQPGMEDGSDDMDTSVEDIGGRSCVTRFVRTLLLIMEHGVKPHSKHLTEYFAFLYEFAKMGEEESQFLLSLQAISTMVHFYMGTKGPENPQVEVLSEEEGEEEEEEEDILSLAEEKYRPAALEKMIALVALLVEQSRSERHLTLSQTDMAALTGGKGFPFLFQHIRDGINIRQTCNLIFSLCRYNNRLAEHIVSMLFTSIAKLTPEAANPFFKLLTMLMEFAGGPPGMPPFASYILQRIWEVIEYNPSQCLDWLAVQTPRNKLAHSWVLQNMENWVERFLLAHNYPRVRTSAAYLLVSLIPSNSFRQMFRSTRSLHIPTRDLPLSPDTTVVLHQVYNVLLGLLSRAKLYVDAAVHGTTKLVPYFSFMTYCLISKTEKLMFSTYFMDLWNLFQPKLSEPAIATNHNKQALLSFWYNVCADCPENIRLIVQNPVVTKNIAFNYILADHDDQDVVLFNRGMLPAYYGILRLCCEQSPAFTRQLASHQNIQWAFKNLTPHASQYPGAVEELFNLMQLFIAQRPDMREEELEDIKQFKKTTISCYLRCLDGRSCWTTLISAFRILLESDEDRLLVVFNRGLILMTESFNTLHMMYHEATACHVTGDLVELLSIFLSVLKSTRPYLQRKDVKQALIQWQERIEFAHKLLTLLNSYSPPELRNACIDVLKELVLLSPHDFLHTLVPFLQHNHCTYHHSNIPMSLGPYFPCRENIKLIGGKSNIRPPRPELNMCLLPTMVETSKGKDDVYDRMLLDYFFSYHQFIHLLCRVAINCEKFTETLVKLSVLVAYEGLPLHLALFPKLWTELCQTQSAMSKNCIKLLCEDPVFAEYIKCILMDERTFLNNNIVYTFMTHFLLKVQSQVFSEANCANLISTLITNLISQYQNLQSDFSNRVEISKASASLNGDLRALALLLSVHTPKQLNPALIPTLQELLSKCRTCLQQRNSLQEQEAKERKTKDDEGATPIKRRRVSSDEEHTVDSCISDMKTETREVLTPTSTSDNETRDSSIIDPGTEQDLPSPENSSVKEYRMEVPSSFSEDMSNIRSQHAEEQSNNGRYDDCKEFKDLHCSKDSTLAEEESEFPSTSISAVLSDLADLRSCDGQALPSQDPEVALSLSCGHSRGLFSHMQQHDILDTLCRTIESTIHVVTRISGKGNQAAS

C/C(=C\CNC(=O)CCl)c1cnn(C)c1.Cl
inactive: [1] -0.267 | [2] -0.266 | [3] -0.227 | [4] 0.0033 | [5] -0.395

Reference: the supplement of paper PMC11732987, “Enantioselective OTUD7B fragment discovery through chemoproteomics screening and high-throughput optimisation” (Communications Chemistry, 2025)
